Pf Dd2 growth: blocks in vitro growth of P. falciparum Dd2. P. falciparum Dd2 growth, SYBR Green, 72 h. Potency, µM (titrated, usually from 28.9 µM), inactives show at the top dose activity, negative = inhibition, actives largely listed as inhibitors. 120,000 compounds, 4.3% hits. AID 1347417; active = well fitted inhibition curve with a large enough effect;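 note: plate controls were DMSO vehicle for no effect and reference drug for full effect; nearly all actives have a fitted effect of over 65% in size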
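Readout: SYBR Green fluorescence, 485 nm excitation, 535 nm emission, after ~16 h lysis at 37C. Before that, Dd2-infected red cells (2.5% hematocrit) grew 72 h with compound, 29 uM top final concentration.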
* hit, by the source's call; i = inactive; [ ] = another dose, or the depositor's remark. Shown is part of a subset that was picked to be rich in hits. Potency is the fitted concentration of half-maximal effect.

SMILES	Pf Dd2 growth
CC(C)(C)NC(=O)C[C@@H]1CCNC[C@@H]1Cc1cc(-c2ccc(C(C)(C)C)cc2)on1	4µM*
CC[C@H]1CN(C(=O)C(C)(C)C)CC[C@H]1CC(=O)NCc1ccco1	-13%[44.1 µM]
CC1CCN(Cc2nnnn2CCCC(=O)N2CCN(CCO)CC2)CC1	1%
COc1ccc(N2C(=O)CCSC23C(=O)N(Cc2ccc(F)cc2)c2ccccc23)cc1Cl (stereo not drawn)	11µM*
Cc1ccc(-c2nc3ccccc3s2)cc1NC(=O)COc1ccccc1	13%
COCC1CN(C(=O)Cc2ccc(S(C)(=O)=O)cc2)CC12CCNCC2 (stereo not drawn)	16%
COCCN1CCC2(C1)CN(C)c1ccc(C(=O)NCC3CC3)cc12 (stereo not drawn)	16%[44.1 µM]
CCNC(=O)N[C@H]1CO[C@H]2[C@@H]1OC[C@@H]2Nc1nccc(-c2ccc(OC)cc2)n1	i
Cc1nc2c(c(-c3ccc(O)cc3)n1)CN(Cc1ccsc1)CC2	i
COc1cccc2sc(N(Cc3cccnc3)C(=O)c3ccc(S(=O)(=O)N(C)C)cc3)nc12	-21%
Cc1ccc(C)c(NC(=O)Nc2cc3c(cc2N2CCCCC2)n(C)c(=O)n3C)c1	10µM*
COc1ccc(NC(=O)NC[C@H]2Cn3cc(-c4ccc(C)cc4)nc3CO2)cc1	2.5µM*
COc1cc(CN2CCC(C)(C#N)CC2)ccc1OCC(O)CN1CCOCC1 (stereo not drawn)	1%
O=C(NC1CCN(c2cc(-c3cccs3)[nH]n2)CC1)c1ccccc1Cl	-24%
COc1ccc(Cl)cc1NC(=O)c1cc2ccc3ccc(C)[nH]c3c2n1	11µM*
COc1cc(CNC(=O)[C@H]2CCC[C@H]2NC(=O)c2cnc(C)cn2)cc(OC)c1	-6%
C#CCOc1c(Br)cc(C2C(C(=O)OC)=C(C)NC3=C2C(=O)c2ccccc23)cc1OCC (stereo not drawn)	i
OCC1CN(c2ncccn2)CC12CCN(Cc1ccco1)CC2 (stereo not drawn)	i
O=C(CC1CCOC2(CCN(S(=O)(=O)c3ccc(F)cc3)CC2)C1)N1CCCC1 (stereo not drawn)	i
COCC(=O)N[C@@H]1CN(Cc2ccc(C#N)cc2)C[C@H]1CO	-14%
CCOc1ccc(NC(=O)Cn2ccn3nc4c(c3c2=O)CCCCC4)cc1	34%
COc1cccc(Cl)c1-c1nccc2c(=O)cc(-c3ccccn3)oc12	i
COc1cc(C2CC(=O)N(Cc3ccc(F)cc3)c3ccccc3S2)cc(OC)c1OC (stereo not drawn)	1.1µM*
O=C(Nc1ccc2c(N3CCCC3)ncnc2c1)c1ccccc1Br	13µM*
CN(C)C(=O)c1n[nH]c2c1CN(C(=O)c1ccc(Br)cc1)CC2	i
SMILES	Pf Dd2 growth
Cc1ccccc1S(=O)(=O)N1CCC(n2cnnc2C(C)C)CC1	-11%
COc1cccc(-c2ccc(CN3CCN(c4cc(Cl)ncn4)C(=O)C3)cc2)c1	-23%
CC(C)N1CCN(C(=O)c2cc3n(n2)CC(c2ccc(Br)cc2)OC3)CC1 (stereo not drawn)	i
O=C1c2cnc(-c3ccc(F)cc3F)nc2OCCN1Cc1ccc(F)cc1F	-2%[44.1 µM]
CN(C)c1nc(NC2CC(c3cc(=O)[nH]c(C4CC4)n3)C2)ncc1F (stereo not drawn)	i
CN1CCC(Oc2ccc(C(N)=O)cn2)CC1	44%
Cc1cnc(CC2CCCN(C(=O)N(C)C)C2)n1C(C)C (stereo not drawn)	-11%
COc1cccc(CN2CCCC(NC(=O)c3cn4ccsc4n3)C2)c1 (stereo not drawn)	-21%
CCC(C)Nc1sc(S(=O)(=O)CC)nc1S(=O)(=O)c1ccc(C)cc1 (stereo not drawn)	13µM*
CC(C)CCN1C(=O)CC[C@]2(C(=O)NCc3ccncc3)CCCC[C@@H]12	10%
Cc1c(C(=O)Nc2cc(F)ccc2F)sc2nc(-c3ccc(F)cc3)cn12	i
CCN1c2cc(C(=O)Nc3ccc(OC)cc3)ccc2C(=O)N2CCCCCC21 (stereo not drawn)	i
O=C(NCc1ccc(F)cc1)C1CN(c2ccc(F)cc2)C(=O)N1 (stereo not drawn)	i
O=C(c1cnc2c(c1)N([S+](=O)([O-])c1cccnc1)CCC2)N1CCC[C@@H]1c1ccc(F)cc1	-1%
CC1(c2noc(C3CC3)n2)CCN(C(=O)CCc2nc3ccc(Cl)cc3[nH]2)CC1	i
C=C(C)COc1ccc(C(=O)N2CCN3C(=O)CN(C)C(=O)C3C2)cc1 (stereo not drawn)	-1%
Cc1ccc(Cn2c(C(=O)O)c(CNCc3ccc(OC(C)C)cc3)c3ccc(C)cc32)cc1	11µM*
CCOc1ccc(-c2cn3c(n2)sc2cc(C(=O)NCCC4=CCCCC4)ccc23)cc1	7.1µM*
COc1ccc(CN2C[C@@H]3C(=O)N(Cc4ccc5c(c4)OCO5)C(=O)[C@@H]3C2)cc1OC	-15%
Cc1ccc(CN2CCSc3ccc(C(=O)N4CCN(c5cc(C)ccc5C)CC4)cc32)cc1	11µM*
COc1cccc(CN2C[C@@H](CO)[C@H](C3CCN(C(C)=O)CC3)C2)c1	-15%
Cc1ccc(-c2ccccc2CN)c(C)c1	5µM*
NC(=O)[C@@H]1CN(C(=O)c2ccccn2)C[C@H]1COc1ccccc1	26%
CC1CCCCN1Cc1nc2c(c(=O)n(C)c(=O)n2C)n1Cc1ccc(Br)cc1 (stereo not drawn)	16%
O=C(c1nc2sccn2c1Br)N1CCC(N2CCCCC2)CC1	-21%
SMILES	Pf Dd2 growth
O=C1NCc2ccccc2CC12CCCN2Cc1ccc(O)cc1 (stereo not drawn)	-23%
CN1C(=O)c2cccn2CC1C(=O)NCc1ccc(F)cc1 (stereo not drawn)	14%
COCCCNC(=O)C1CC(=O)N(c2n[nH]c3cc(Br)ccc23)C1 (stereo not drawn)	4%
CC(NC(=O)c1cccc(OC2CCN(C(=O)C3CC3)CC2)c1)c1nn[nH]n1 (stereo not drawn)	0%
Cc1oc(-c2ccccc2Cl)nc1CSc1nncn2c1cc1occc12	-23%
O=[S+]1([O-])NC2(CCN(Cc3ccc(C(F)(F)F)cc3)CC2)CNc2ccccc21	11µM*
COc1ccc(CN(Cc2ccco2)C(=O)COc2ccccc2Cl)cc1	14%
O=C(O)c1cccc(-c2cccc(C(F)(F)F)c2)c1	5%[44.1 µM]
CCCCC1CN(c2cccc(-c3ccccc3)c2)C(=O)CN1C(C)=O (stereo not drawn)	-15%
Clc1ccc(C2Cn3nnc(-c4noc(CCc5ccccc5)n4)c3CO2)cc1 (stereo not drawn)	i
CCn1nccc1C(=O)NCCC1CCN(C(=O)Nc2ccccc2)CC1	1%
Cc1ccc(-c2noc(-c3ccc(NCC4CCCO4)c([N+](=O)[O-])c3)n2)cc1 (stereo not drawn)	18%
CC(C)NC(=O)N1CCC2(CC1)CC(N(C(=O)c1ccccc1)C1CC1)CCO2 (stereo not drawn)	i
Cc1cc(NCCN2CCNC2=O)n2nc(C)cc2n1	9%
O=C(C1COc2ccccc2O1)N1CCc2nc3cc(-c4ccccc4)[nH]n3c(=O)c2C1 (stereo not drawn)	-20%[5.79 µM]
CCCCN(CC)CCCNC(=O)Cn1ncc2c3ccccc3n(Cc3ccccc3F)c2c1=O	4µM*
Cc1ccc(NC(=O)C(=O)NCC2(c3ccccc3)CCCC2)cc1C	3%
Cc1ccc(CC(=O)NC2CCN(c3nnc4cccc(C)n34)CC2)cc1	i
COc1ccc(CNc2cc3c(cn2)CN(Cc2ccccc2)CCN3)cc1OC	-15%[44.1 µM]
COc1ccc2c(c1)C1(CCN(C(=O)COc3cccc(C)c3)C1)C(=O)N2C (stereo not drawn)	-16%
CC1(c2noc(-c3ccccn3)n2)CCN(C(=O)CCc2nc3ccc(Cl)cc3[nH]2)CC1	5.6µM*
CC(C)NC(=O)[C@@H]1C[C@H](N)CN1S(=O)(=O)c1cccc2nsnc12	19%

Screens from PubChem BioAssay.
